Target: ScBbc1
Assay: SPOT peptide array binding signal intensity (averaged, normalized) (arbitrary units (background-subtracted, floor 0; scale differs between SH3 domains)); higher = stronger binding of the SH3 domain to the peptide
Method in brief: (§1)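 Binding signal is given in arbitrary units that differ between domains and is the normalized, background-subtracted spot intensity averaged across replicates. Each GST-SH3 fusion from one of four yeast species was made in E. coli BL21(DE3), purified on glutathione Sepharose and incubated at 10 μg/ml overnight at 4°C on cellulose-bound synthetic 15-mer peptides in which cysteines were replaced by serines. Detection used anti-GST antibody, an HRP anti-mouse secondary and luminol, followed by imaging and Genespotter quantification.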

Row | Binder | SPOT peptide array binding signal intensity
1 | RSLRKRPTSPSISGS | 94

Target: ScBem1-D1
Assay: as above
Method in brief: as §1

Row | Binder | SPOT peptide array binding signal intensity
2 | RSLRKRPTSPSISGS | 50.5

Target: ScBzz1-D1
Assay: as above
Method in brief: as §1

Row | Binder | SPOT peptide array binding signal intensity
3 | RSLRKRPTSPSISGS | 26.5

Target: ScBzz1-D2
Assay: as above
Method in brief: as §1

Row | Binder | SPOT peptide array binding signal intensity
4 | RSLRKRPTSPSISGS | 28

Target: ScCyk3
Assay: as above
Method in brief: as §1

Row | Binder | SPOT peptide array binding signal intensity
5 | RSLRKRPTSPSISGS | 294

Target: ScFus1
Assay: as above
Method in brief: as §1

Row | Binder | SPOT peptide array binding signal intensity
6 | RSLRKRPTSPSISGS | 488

Target: ScHof1
Assay: as above
Method in brief: as §1

Row | Binder | SPOT peptide array binding signal intensity
7 | RSLRKRPTSPSISGS | 1

Target: ScHse1
Assay: as above
Method in brief: as §1

Row | Binder | SPOT peptide array binding signal intensity
8 | RSLRKRPTSPSISGS | 1770

Target: ScLsb1
Assay: as above
Method in brief: as §1

Row | Binder | SPOT peptide array binding signal intensity
9 | RSLRKRPTSPSISGS | 54

Target: ScLsb2
Assay: as above
Method in brief: as §1

Row | Binder | SPOT peptide array binding signal intensity
10 | RSLRKRPTSPSISGS | 20

Target: ScLsb3
Assay: as above
Method in brief: as §1

Row | Binder | SPOT peptide array binding signal intensity
11 | RSLRKRPTSPSISGS | 1330

Target: ScLsb4
Assay: as above
Method in brief: as §1

Row | Binder | SPOT peptide array binding signal intensity
12 | RSLRKRPTSPSISGS | 27.5

Target: ScMyo3
Assay: as above
Method in brief: as §1

Row | Binder | SPOT peptide array binding signal intensity
13 | RSLRKRPTSPSISGS | 11

Target: ScMyo5
Assay: as above
Method in brief: as §1

Row | Binder | SPOT peptide array binding signal intensity
14 | RSLRKRPTSPSISGS | 3

Target: ScNbp2
Assay: as above
Method in brief: as §1

Row | Binder | SPOT peptide array binding signal intensity
15 | RSLRKRPTSPSISGS | 1530

Target: ScPex13
Assay: as above
Method in brief: as §1

Row | Binder | SPOT peptide array binding signal intensity
16 | RSLRKRPTSPSISGS | 3

Target: ScRvs167
Assay: as above
Method in brief: as §1

Row | Binder | SPOT peptide array binding signal intensity
17 | RSLRKRPTSPSISGS | 75.5

Target: ScSho1
Assay: as above
Method in brief: as §1

Row | Binder | SPOT peptide array binding signal intensity
18 | RSLRKRPTSPSISGS | 959

Target: ScSla1-D1-D2
Assay: as above
Method in brief: as §1

Row | Binder | SPOT peptide array binding signal intensity
19 | RSLRKRPTSPSISGS | 607

Target: ScSla1-D3
Assay: as above
Method in brief: as §1

Row | Binder | SPOT peptide array binding signal intensity
20 | RSLRKRPTSPSISGS | 30

Target: SpAbp1-D1
Assay: as above
Method in brief: as §1

Row | Binder | SPOT peptide array binding signal intensity
21 | RSLRKRPTSPSISGS | 477

Target: SpBbc1
Assay: as above
Method in brief: as §1

Row | Binder | SPOT peptide array binding signal intensity
22 | RSLRKRPTSPSISGS | 8

Target: SpBzz1-D1
Assay: as above
Method in brief: as §1

Row | Binder | SPOT peptide array binding signal intensity
23 | RSLRKRPTSPSISGS | 249

Target: SpBzz1-D2
Assay: as above
Method in brief: as §1

Row | Binder | SPOT peptide array binding signal intensity
24 | RSLRKRPTSPSISGS | 0.75

Target: SpCyk3
Assay: as above
Method in brief: as §1

Row | Binder | SPOT peptide array binding signal intensity
25 | RSLRKRPTSPSISGS | 13.5

Target: SpHof1
Assay: as above
Method in brief: as §1

Row | Binder | SPOT peptide array binding signal intensity
26 | RSLRKRPTSPSISGS | 428

Target: SpHof1-2
Assay: as above
Method in brief: as §1

Row | Binder | SPOT peptide array binding signal intensity
27 | RSLRKRPTSPSISGS | 43.8

Target: SpHof1-3
Assay: as above
Method in brief: as §1

Row | Binder | SPOT peptide array binding signal intensity
28 | RSLRKRPTSPSISGS | 730

Target: SpHse1
Assay: as above
Method in brief: as §1

Row | Binder | SPOT peptide array binding signal intensity
29 | RSLRKRPTSPSISGS | 621

Target: SpLsb1
Assay: as above
Method in brief: as §1

Row | Binder | SPOT peptide array binding signal intensity
30 | RSLRKRPTSPSISGS | 17.8

Target: SpLsb4
Assay: as above
Method in brief: as §1

Row | Binder | SPOT peptide array binding signal intensity
31 | RSLRKRPTSPSISGS | 776

Target: SpMyo1
Assay: as above
Method in brief: as §1

Row | Binder | SPOT peptide array binding signal intensity
32 | RSLRKRPTSPSISGS | 9

Target: SpNbp2
Assay: as above
Method in brief: as §1

Row | Binder | SPOT peptide array binding signal intensity
33 | RSLRKRPTSPSISGS | 2180

Target: SpPex13
Assay: as above
Method in brief: as §1

Row | Binder | SPOT peptide array binding signal intensity
34 | RSLRKRPTSPSISGS | 7

Target: SpRvs167
Assay: as above
Method in brief: as §1

Row | Binder | SPOT peptide array binding signal intensity
35 | RSLRKRPTSPSISGS | 10.8

Target: SpSla1-D1-D2
Assay: as above
Method in brief: as §1

Row | Binder | SPOT peptide array binding signal intensity
36 | RSLRKRPTSPSISGS | 5

Target: SpSla1-D3
Assay: as above
Method in brief: as §1

Row | Binder | SPOT peptide array binding signal intensity
37 | RSLRKRPTSPSISGS | 8

Reference: the supplement of paper PMC4466140
